In the supplement of paper PMC11732987, “Enantioselective OTUD7B fragment discovery through chemoproteomics screening and high-throughput optimisation” (Communications Chemistry, 2025):

Legend:
Test in all cases: log2 ratio of Biotin-Ahx-Ub-VS probe labelling (fragment/DMSO); higher = less target engagement (more negative = stronger competition), active = hit call of the paper (q ≤ 0.05, log2 ratio ≤ -1)
Conditions in all cases: compound concentration: 200 uM; treatment time: 3 h
[1] = compound: CC(C)CN(C1CC1)C(=O)CCl
Outline: (§1)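 Fragment (200 µM) or vehicle was incubated for 3 h with triplicate HEK293T lysate samples of 495 µg, which were then treated with Biotin-Ahx-Ub-VS at 0.5 µM final for 1 h. Labelled DUBs were enriched on NeutrAvidin, digested with LysC and trypsin, and analysed by diaPASEF LC-MS/MS. Values are average log2 fragment/vehicle ratios from an unpaired t-test on global-median-normalised Spectronaut label-free quantities, using proteins with ≥2 unique peptides.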

[2] = compound: CC(NC(=O)CCl)c1cccs1
Outline: as §1

[3] = compound: CC1CCCCC1NC(=O)CCl
Outline: as §1

[4] = compound: CC1CCCCN1C(=O)CCl
Outline: as §1

[5] = compound: CC1CN(CC(C)O1)C(=O)CCl
Outline: as §1

[6] = compound: CN(C1CCCCC1)C(=O)CCl
Outline: as §1

[7] = compound: Cc1cc(NC(=O)CCl)no1
Outline: as §1

[8] = compound: Cc1cccc(NC(=O)CCl)c1
Outline: as §1

[9] = compound: Cc1nc(NC(=O)CCl)sc1C
Outline: as §1

[10] = compound: Cc1nnc(NC(=O)CCl)s1
Outline: as §1

[11] = compound: Cl.Cc1ncsc1CNC(=O)CCl
Outline: as §1

[12] = compound: ClCC(=O)N1CCCCCCC1
Outline: as §1

[13] = compound: ClCC(=O)NC1(CCCC1)C#N
Outline: as §1

[14] = compound: ClCC(=O)NCC1CCC1
Outline: as §1

[15] = compound: ClCC(=O)NCC1CCCO1
Outline: as §1

[16] = compound: ClCC(=O)NCc1ccco1
Outline: as §1

[17] = compound: ClCC(=O)Nc1cccc(Cl)c1
Outline: as §1

[18] = compound: ClCC(=O)NC(C1CC1)C1CC1
Outline: as §1

Measured: log2 ratio of Biotin-Ahx-Ub-VS probe labelling

UCHL3 (UniProt P15374)
UniProt P15374, sequence (P15374 whole entry): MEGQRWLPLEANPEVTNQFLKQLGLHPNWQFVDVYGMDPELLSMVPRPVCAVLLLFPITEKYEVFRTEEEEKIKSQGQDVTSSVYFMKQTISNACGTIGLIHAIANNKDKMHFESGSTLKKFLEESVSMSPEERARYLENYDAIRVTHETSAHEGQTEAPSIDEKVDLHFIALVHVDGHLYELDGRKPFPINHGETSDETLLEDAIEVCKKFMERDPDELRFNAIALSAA
inactive: [1] 0.39 | [2] 0.116 | [3] 0.0229 | [4] 0.0176 | [5] 0.122 | [6] -0.0569 | [7] -0.129 | [8] -0.345 | [9] 0.56 | [10] 0.214 | [11] 0.504 | [12] 0.341 | [13] -0.0242 | [14] 0.0333 | [15] 0.275 | [16] 0.103 | [17] -0.827

UniProt Q5T2D3
UniProt Q5T2D3, sequence (Q5T2D3 whole entry): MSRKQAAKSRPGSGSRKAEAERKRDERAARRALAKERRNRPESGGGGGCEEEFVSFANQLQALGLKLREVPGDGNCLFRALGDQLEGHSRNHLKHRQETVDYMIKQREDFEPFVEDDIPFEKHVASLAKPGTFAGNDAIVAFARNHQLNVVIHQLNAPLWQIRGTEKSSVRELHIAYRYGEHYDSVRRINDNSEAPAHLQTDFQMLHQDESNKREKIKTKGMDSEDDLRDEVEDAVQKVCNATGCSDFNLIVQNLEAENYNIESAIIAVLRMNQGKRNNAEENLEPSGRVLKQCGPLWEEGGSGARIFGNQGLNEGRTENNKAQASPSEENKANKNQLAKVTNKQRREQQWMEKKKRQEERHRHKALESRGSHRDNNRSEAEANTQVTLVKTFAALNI
inactive: [1] 0.0213 | [2] -0.301 | [3] -0.208 | [4] -0.128 | [5] -0.269 | [6] -0.159 | [7] -0.226 | [8] -0.0544 | [9] -0.17 | [10] -0.141 | [11] -0.0477 | [12] -0.0257 | [13] -0.314 | [14] -0.239 | [15] -0.00242 | [16] -0.0389 | [17] -0.998

COPS5 (UniProt Q92905)
UniProt Q92905, sequence (Q92905 whole entry, looked up): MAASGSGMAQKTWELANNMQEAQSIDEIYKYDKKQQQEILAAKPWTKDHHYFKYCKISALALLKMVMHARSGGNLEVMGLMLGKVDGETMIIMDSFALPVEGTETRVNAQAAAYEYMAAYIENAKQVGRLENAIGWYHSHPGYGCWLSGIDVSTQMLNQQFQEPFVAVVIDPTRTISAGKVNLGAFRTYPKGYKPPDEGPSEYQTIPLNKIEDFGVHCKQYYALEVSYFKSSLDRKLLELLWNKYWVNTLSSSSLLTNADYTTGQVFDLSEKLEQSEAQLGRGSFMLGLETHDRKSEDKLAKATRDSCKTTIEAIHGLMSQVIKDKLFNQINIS
inactive: [1] -0.228 | [2] 0.105 | [3] -0.102 | [4] -0.0488 | [5] -0.0269 | [6] 0.0396 | [7] -0.141 | [8] -0.303 | [9] -0.00505 | [10] -0.0303 | [11] 0.0391 | [12] 0.0347 | [13] 0.203 | [14] 0.0382 | [15] 0.0301 | [16] 0.0105 | [17] 0.27

USP42 (UniProt Q9H9J4)
UniProt Q9H9J4, sequence (Q9H9J4 whole entry): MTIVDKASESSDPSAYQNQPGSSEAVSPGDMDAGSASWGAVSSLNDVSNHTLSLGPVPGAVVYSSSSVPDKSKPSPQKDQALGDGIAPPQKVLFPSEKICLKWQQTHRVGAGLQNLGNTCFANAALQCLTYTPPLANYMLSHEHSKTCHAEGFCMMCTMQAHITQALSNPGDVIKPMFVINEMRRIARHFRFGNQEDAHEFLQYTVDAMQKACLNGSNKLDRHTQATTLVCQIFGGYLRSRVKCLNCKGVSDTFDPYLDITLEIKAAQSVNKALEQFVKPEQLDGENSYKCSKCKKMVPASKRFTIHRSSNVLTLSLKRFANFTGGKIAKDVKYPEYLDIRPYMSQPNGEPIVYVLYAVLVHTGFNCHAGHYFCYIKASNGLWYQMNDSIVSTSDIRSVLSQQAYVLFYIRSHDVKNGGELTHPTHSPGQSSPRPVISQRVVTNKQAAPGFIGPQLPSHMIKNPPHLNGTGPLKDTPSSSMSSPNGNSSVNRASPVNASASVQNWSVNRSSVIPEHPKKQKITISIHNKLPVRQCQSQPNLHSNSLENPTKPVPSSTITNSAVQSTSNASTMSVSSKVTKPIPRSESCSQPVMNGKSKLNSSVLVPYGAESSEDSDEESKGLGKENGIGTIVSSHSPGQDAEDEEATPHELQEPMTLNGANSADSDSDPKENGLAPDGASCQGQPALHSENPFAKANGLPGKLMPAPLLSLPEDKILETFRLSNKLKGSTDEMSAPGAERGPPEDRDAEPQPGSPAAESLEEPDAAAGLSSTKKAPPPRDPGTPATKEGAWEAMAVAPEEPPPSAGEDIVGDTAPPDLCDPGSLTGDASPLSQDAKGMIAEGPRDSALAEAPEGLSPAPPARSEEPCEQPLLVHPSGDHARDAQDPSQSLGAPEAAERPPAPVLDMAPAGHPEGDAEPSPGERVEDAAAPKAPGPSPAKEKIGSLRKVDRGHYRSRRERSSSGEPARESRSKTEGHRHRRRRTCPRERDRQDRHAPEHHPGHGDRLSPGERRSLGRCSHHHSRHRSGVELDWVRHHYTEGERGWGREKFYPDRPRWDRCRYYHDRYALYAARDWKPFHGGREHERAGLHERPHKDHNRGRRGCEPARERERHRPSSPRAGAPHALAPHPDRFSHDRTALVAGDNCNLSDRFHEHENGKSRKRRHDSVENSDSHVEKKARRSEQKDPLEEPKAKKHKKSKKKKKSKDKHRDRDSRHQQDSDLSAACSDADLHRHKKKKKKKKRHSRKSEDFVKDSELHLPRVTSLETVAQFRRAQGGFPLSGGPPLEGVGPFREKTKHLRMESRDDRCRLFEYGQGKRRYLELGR
inactive: [1] 0.361 | [2] -0.342 | [3] -0.295 | [4] -0.305 | [5] -0.42 | [6] -0.0896 | [7] 0.113 | [8] 0.381 | [9] 0.125 | [10] 0.374 | [11] 0.49 | [12] 0.0331 | [18] -0.0349 | [13] -0.72 | [14] -0.299 | [15] -0.0821 | [16] -0.125 | [17] 0.584
